The source of these data is PubChem BioAssay (EPA / NIEHS).

Results filed as inconclusive are left out. Activity calls are given as the source filed them. The calls were made as follows, unless noted: active = hit-call score of the fitted dose curve at least 0.9, where 1 is the maximum; inactive = score below 0.9.

Assay [1] in a line: BSK_LPS_PGE2: BioMAP Diversity Plus: LPS Assay for Prostaglandin E2 (PGE2) Biomarker Activity (AID 2283082).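 As to AC50: secreted prostaglandin E2 measured by ELISA in LPS-stimulated co-culture.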 Conditions: primary human HUVEC with PBMC; actives raise or lower the signal. The method in brief:
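Endpoint derived from bidirectional curve fitting versus DMSO of ELISA-measured PGE2 in LPS-stimulated human primary vascular co-culture (HUVEC with PBMC) harvested at 24 h.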

Read-out in assay [2]: Macrophage colony-stimulating factor (MCSF), CSF1 (gene 1435)
As to the kind of experiment: BSK_LPS_MCSF: BioMAP Diversity Plus: LPS Assay for Macrophage colony-stimulating factor (MCSF) Biomarker Activity (AID 2283083). Particulars: primary human HUVEC with PBMC; actives raise or lower the signal. Summed up:
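HUVEC–PBMC co-culture, M-CSF measured by ELISA 24 h after chemical dosing. Fitted in both directions relative to DMSO as negative control; overt cytotoxicity assessed by SRB total-protein staining in parallel cultures.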

Read-out in assay [3]: Tissue Factor, F3 (gene 2152)
As to the kind of experiment: BSK_LPS_TissueFactor: BioMAP Diversity Plus: LPS Assay for Tissue Factor Biomarker Activity (AID 2283084). Conditions: primary human HUVEC with PBMC; actives raise or lower the signal. Summed up:
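Human umbilical vein endothelial cells co-cultured with PBMC were dosed with compound. Cell-surface CD142 was measured by ELISA 24 h later. Activity was fitted bidirectionally against DMSO, with SRB total-protein staining in parallel cultures for cytotoxicity.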

Read-out in assay [4]: Tumor necrosis factor (Homo sapiens) (UniProt P01375)
As to the kind of experiment: BSK_LPS_TNFa: BioMAP Diversity Plus: LPS Assay for Tumour Necrosis Factor alpha (TNFa) Biomarker Activity (AID 2283085). Particulars: primary human HUVEC with PBMC; actives raise or lower the signal. Summed up:
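Primary human vascular co-culture of HUVEC and PBMC; TNFa ELISA 24 h after treatment, analysed as increase or decrease relative to DMSO control.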

Read-out in assay [5]: Vascular cell adhesion molecule 1 (VCAM1), VCAM1 (gene 7412)
In words: BSK_LPS_VCAM1: BioMAP Diversity Plus: LPS Assay for Vascular cell adhesion molecule 1 (VCAM1) Biomarker Activity (AID 2283086). Conditions: primary human HUVEC with PBMC; actives raise or lower the signal. The method in brief: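 Primary human vascular co-culture (umbilical vein endothelium plus PBMC) stimulated with LPS received chemical; 24 h later VCAM-1 was read by ELISA. Overt cytotoxicity was assessed by sulforhodamine B staining of parallel cultures at the same time point.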

Read-out in a further assay: CD38, CD38 (gene 952)
In words: BSK_SAg_CD38: BioMAP Diversity Plus: SAg Assay for CD38 Biomarker Activity (AID 2283087). Conditions: primary human HUVEC with PBMC; actives raise or lower the signal. The method in brief:
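Fluorescence ELISA of cell-surface CD38 served as the read-out, with either increase or decrease fitted against DMSO controls. Cells were a human umbilical vein endothelium plus PBMC co-culture under SEB/TSST-1 stimulation, measured 24 h after dosing.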

Read-out in another assay: CD40, CD40 (gene 958)
In words: BSK_SAg_CD40: BioMAP Diversity Plus: SAg Assay for CD40 Biomarker Activity (AID 2283088). Particulars: primary human HUVEC with PBMC; actives raise or lower the signal. The method in brief:
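HUVEC plus PBMC co-culture, superantigen-activated, with CD40 read by ELISA 24 h after dosing. Curves fitted in both directions against DMSO. Overt cytotoxicity checked by parallel SRB total-protein staining.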

Read-out in a further assay: CD69, CD69 (gene 969)
As to the kind of experiment: BSK_SAg_CD69: BioMAP Diversity Plus: SAg Assay for CD69 Biomarker Activity (AID 2283089).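 As to AC50: cell surface CD69 protein quantified by ELISA with fluorescence detection.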 Particulars: primary human HUVEC with PBMC; actives raise or lower the signal. Summed up: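 Values derive from bidirectional fitting relative to DMSO vehicle. Cells: umbilical vein endothelium plus peripheral blood mononuclear cells, treated 24 h before fluorescent ELISA for CD69.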

Read-out in assay [6]: Monocyte Chemoattractant Protein-1 (MCP1), CCL2 (gene 6347)
As to the kind of experiment: BSK_SAg_MCP1: BioMAP Diversity Plus: SAg Assay for Monocyte Chemoattractant Protein-1 (MCP1) Biomarker Activity (AID 2283090). Particulars: primary human HUVEC with PBMC; actives raise or lower the signal. Summed up: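 MCP-1 levels in the endothelial–PBMC SAg co-culture were quantified by ELISA at 24 h post-dosing; both increases and decreases versus DMSO scored. Cytotoxicity monitored by SRB total protein in parallel cultures.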

Read-out in assay [7]: E-selectin (Homo sapiens) (UniProt P16581)
As to the kind of experiment: BSK_SAg_Eselectin: BioMAP Diversity Plus: SAg Assay for Eselectin Biomarker Activity (AID 2283091). Particulars: primary human HUVEC with PBMC; actives raise or lower the signal. The method in brief: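 Human umbilical vein endothelial cells co-cultured with peripheral blood mononuclear cells, SAg system. E-selectin is measured by ELISA 24 h after dosing and fitted bidirectionally against DMSO. Cytotoxicity is checked by SRB staining of parallel cultures.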

Read-out in assay [8]: Interleukin-8 (IL8), CXCL8 (gene 3576)
As to the kind of experiment: BSK_SAg_IL8: BioMAP Diversity Plus: SAg Assay for Interleukin-8 (IL8) Biomarker Activity (AID 2283094). Particulars: primary human HUVEC with PBMC; actives raise or lower the signal. Summed up:
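In this co-culture of human umbilical vein endothelium with peripheral blood mononuclear cells, IL-8 is assayed by ELISA at 24 h. DMSO serves as baseline for bidirectional curve fitting.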

A short description of assay [9]: BSK_SAg_Proliferation: Cell Proliferation Assessment in the BioMAP Diversity Plus: SAg Assay (AID 2283095).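 Also: relative cell number as total protein by SRB absorbance in sub-confluent culture.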 Particulars: primary human HUVEC with PBMC. The method in brief: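 Readout is SRB-stained protein (560 nm) in a primary human HUVEC and PBMC co-culture; sub-confluent cultures are read at 96 h. Activity is fitted bidirectionally using DMSO as baseline.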
Assay [10] can be described thus: BSK_SAg_PBMCCytotoxicity: PBMC Cytotoxicity Assessment in the BioMAP Diversity Plus: SAg Assay (AID 2283093).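 Also: PBMC viability measured as Alamar Blue reduction fluorescence at 546/580 nm; fitted both ways against DMSO so a hit may be loss or gain of signal.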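 As to AC50: PBMC superantigen activated with SEB plus TSST-1 one hour after compound addition.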 Particulars: primary human HUVEC with PBMC. The method in brief: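 Compound added to 75,000 PBMC/well for 1 h; SEB and TSST-1 then added at 20 ng/mL final each; 90 h incubation; Alamar Blue 6 h; read 546/580 nm ex/em. Activity fitted bidirectionally relative to DMSO baseline.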

In assay [11] the target is human CYP2A6, CYP2A6 (gene 1548) (UniProt P11509). In words: NVS_ADME_hCYP2A6: NovaScreen (NVS) CYP450-related Enzyme Activity (ADME) Assay for human CYP2A6 (AID 2283099; active = hit-call score of the fitted dose curve at least 0.9, where 1 is the maximum). The method in brief:
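Recombinant human CYP2A6 expressed in insect cells, cell-free; fluorogenic substrate turnover read by fluorescence intensity 0.5 h after dosing. Primary screen 10 uM in duplicate, then concentration-response up to 20 uM; acetonitrile as negative control.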

Read-out in assay [12]: Monokine induced gamma interferon (MIG), CXCL9 (gene 4283)
In words: BSK_SAg_MIG: BioMAP Diversity Plus: SAg Assay for Monokine induced gamma interferon (MIG) Biomarker Activity (AID 2283092). Conditions: primary human HUVEC with PBMC; actives raise or lower the signal. The method in brief: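 Values reflect bidirectional fitting of ELISA-measured MIG against DMSO vehicle, taken 24 h after dosing of a co-culture of human umbilical vein endothelial cells and peripheral blood mononuclear cells.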

Assay [13] deals with human CYP2B6, CYP2B6 (gene 1555) (UniProt P20813). In words: NVS_ADME_hCYP2B6: NovaScreen (NVS) CYP450-related Enzyme Activity (ADME) Assay for human CYP2B6 (AID 2283101; active = hit-call score of the fitted dose curve at least 0.9, where 1 is the maximum). The method in brief:
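Compounds were first screened in duplicate at 10 uM against recombinant enzyme, with the fluorescent product measured after 1 hour. Active compounds were retested over a concentration series. Loss of fluorescence versus acetonitrile control was scored as reduced enzyme activity.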

Assay [14] can be described thus: BSK_SAg_SRB: Viability Assessment in the BioMAP Diversity Plus: SAg Assay (AID 2283096).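 Also: cells read one day after compound addition; hits may be either gain or loss of signal compared with DMSO.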 Particulars: primary human HUVEC with PBMC. The method in brief: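 Total protein by sulforhodamine B staining, 24 h after dosing, in HUVEC–PBMC co-culture; DMSO-referenced bidirectional fitting.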
The target in assay [15] is human CYP2D6, CYP2D6 (gene 1565) (UniProt P10635). In words: NVS_ADME_hCYP2D6: NovaScreen (NVS) CYP450-related Enzyme Activity (ADME) Assay for human CYP2D6 (AID 2283107; active = hit-call score of the fitted dose curve at least 0.9, where 1 is the maximum). The method in brief: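 Cell-free assay using recombinant human CYP2D6 expressed in insect cells, with a fluorogenic substrate read after 1 h. Primary screen in duplicate at 10 uM; actives followed up in concentration series. Loss of signal fitted relative to acetonitrile.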
human CYP2D6, CYP2D6 (gene 1565), sequence (P10635 whole entry, looked up): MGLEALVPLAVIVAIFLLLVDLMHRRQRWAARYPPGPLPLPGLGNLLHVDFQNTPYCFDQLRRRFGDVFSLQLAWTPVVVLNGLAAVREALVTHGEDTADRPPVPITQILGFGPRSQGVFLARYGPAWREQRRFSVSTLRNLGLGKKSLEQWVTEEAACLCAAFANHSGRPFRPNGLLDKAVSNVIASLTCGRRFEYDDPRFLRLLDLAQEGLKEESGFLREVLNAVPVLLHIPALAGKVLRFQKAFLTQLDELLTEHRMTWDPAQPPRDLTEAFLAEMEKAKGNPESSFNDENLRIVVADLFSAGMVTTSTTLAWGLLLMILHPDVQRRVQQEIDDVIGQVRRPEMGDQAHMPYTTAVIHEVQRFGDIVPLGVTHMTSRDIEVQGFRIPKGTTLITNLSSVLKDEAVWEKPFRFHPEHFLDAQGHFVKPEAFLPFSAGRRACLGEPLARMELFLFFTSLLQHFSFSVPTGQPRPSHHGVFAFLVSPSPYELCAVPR

Tumor necrosis factor (Homo sapiens), sequence (P01375 whole entry, looked up): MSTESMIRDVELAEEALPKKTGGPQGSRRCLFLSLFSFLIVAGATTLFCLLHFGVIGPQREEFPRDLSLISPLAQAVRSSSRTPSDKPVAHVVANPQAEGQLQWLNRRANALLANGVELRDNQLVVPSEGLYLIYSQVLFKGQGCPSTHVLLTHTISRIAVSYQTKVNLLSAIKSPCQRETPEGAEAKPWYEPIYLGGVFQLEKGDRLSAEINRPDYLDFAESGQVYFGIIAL
E-selectin (Homo sapiens), sequence (P16581 whole entry, looked up): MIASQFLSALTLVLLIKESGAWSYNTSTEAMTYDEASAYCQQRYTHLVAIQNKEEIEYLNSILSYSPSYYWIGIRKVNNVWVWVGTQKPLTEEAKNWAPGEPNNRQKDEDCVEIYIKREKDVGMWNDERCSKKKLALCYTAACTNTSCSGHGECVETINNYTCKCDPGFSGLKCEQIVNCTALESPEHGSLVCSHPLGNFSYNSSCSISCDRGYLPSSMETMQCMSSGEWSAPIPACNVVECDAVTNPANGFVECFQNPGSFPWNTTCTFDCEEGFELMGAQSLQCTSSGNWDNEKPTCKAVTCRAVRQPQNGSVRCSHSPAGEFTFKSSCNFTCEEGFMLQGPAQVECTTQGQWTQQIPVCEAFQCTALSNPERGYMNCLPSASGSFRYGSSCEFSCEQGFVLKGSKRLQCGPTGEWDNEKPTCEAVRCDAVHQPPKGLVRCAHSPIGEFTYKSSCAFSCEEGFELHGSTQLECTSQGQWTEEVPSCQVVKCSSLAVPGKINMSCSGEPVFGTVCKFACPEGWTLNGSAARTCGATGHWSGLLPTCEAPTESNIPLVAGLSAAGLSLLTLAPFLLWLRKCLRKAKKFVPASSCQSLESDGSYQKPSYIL
human CYP2A6, CYP2A6 (gene 1548), sequence (P11509 whole entry, looked up): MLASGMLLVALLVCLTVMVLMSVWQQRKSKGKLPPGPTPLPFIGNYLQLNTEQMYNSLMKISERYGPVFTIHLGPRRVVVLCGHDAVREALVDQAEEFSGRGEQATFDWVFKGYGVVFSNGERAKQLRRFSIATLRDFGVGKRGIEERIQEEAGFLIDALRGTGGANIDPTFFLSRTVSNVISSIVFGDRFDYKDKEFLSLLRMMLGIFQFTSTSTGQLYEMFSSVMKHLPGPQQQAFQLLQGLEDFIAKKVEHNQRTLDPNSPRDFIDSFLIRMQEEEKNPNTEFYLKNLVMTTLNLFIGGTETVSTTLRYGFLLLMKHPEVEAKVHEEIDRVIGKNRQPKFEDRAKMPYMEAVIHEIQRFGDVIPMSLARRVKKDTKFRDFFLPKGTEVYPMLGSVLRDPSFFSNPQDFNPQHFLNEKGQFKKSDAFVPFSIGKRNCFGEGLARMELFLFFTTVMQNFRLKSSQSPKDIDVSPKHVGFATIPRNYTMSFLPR
human CYP2B6, CYP2B6 (gene 1555), sequence (P20813 whole entry, looked up): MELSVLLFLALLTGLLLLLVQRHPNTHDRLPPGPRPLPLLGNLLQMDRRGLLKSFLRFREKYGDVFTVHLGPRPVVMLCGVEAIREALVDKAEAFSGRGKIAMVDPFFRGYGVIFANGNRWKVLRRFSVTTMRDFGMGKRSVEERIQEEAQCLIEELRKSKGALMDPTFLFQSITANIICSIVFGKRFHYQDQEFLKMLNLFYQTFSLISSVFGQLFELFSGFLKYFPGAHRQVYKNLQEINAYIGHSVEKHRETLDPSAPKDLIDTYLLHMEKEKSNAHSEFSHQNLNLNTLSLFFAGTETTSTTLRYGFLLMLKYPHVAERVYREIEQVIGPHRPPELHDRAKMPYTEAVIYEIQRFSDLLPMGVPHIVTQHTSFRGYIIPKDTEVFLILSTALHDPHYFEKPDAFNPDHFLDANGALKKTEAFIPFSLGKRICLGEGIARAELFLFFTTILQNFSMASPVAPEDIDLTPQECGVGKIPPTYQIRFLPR

What is called AC50 is the midpoint of the concentration-response curve, whichever way the signal moves. Take `COc1cc(C(=O)NC2CCN(C)CC2)ccc1Nc1ncc2c(n1)N(C1CCCC1)CC(F)(F)C(=O)N2C`: the AC50 in assay [1] is 5.48 µM (active); in assay [2], 14 µM (active); in assay [3], 12.1 µM (active); in [4] it was 15.1 µM (active); in assay [5], 11.2 µM (active); with CD38, CD38 (gene 952) it was 11.6 µM (active). Moreover, the AC50 with CD40, CD40 (gene 958) is 16.6 µM (active); in the assay with CD69, CD69 (gene 969), 10.8 µM (active); in assay [6] it was 13.9 µM (active); in assay [7], 11.4 µM (active); in [8] it was 10.2 µM (active); in [9] it was 5.59 µM (active).
In the case of `CC[C@H](NC(=O)c1cc(F)ccc1NS(=O)(=O)c1cccc2cccnc12)c1ccccc1`, the AC50 in [1] was 8.72 µM (active); with CD40, CD40 (gene 958) it was 6.29 µM (active); in the assay with CD69, CD69 (gene 969), 10.5 µM (active); in [6], 5.84 µM (active); in [7], 4 µM (active); in assay [8] it was 8.99 µM (active). Moreover, the AC50 in assay [9] was 22.5 µM (active). In addition, the outcome in [2] is “inactive”; in assay [3], “inactive”; in assay [4], “inactive”; in assay [5] it was “inactive”; with CD38, CD38 (gene 952), “inactive”; in [10] it was “inactive”. In addition, in assay [11], the compound was classed as inactive.
On to `CC1(C)NC(=O)N(c2ccc([N+](=O)[O-])c(C(F)(F)F)c2)C1=O`, for which the outcome in [1] is “inactive”; in [2], “inactive”; in assay [3] it was “inactive”; in assay [4], “inactive”; in assay [5], “inactive”; in the assay with CD38, CD38 (gene 952) it was “inactive”. In addition, the outcome was “inactive” with CD40, CD40 (gene 958); “inactive” in the assay with CD69, CD69 (gene 969); “inactive” in assay [6]; “inactive” in assay [7]; “inactive” in assay [12]; “inactive” in assay [8]. Also, in assay [9], the outcome was inactive. In addition, the AC50 in assay [13] was 7.49 µM (active).
Turning to `CCN(Cc1cccc(S(=O)(=O)O)c1)c1ccc(C(=C2C=CC(=[N+](CC)Cc3cccc(S(=O)(=O)O)c3)C=C2)c2ccccc2S(=O)(=O)[O-])cc1`, the outcome was “inactive” in assay [1]; “inactive” in [2]; “inactive” in assay [3]; “inactive” in assay [4]; “inactive” in assay [5]; “inactive” in the assay with CD38, CD38 (gene 952). Further, the outcome was “inactive” with CD40, CD40 (gene 958); “inactive” in the assay with CD69, CD69 (gene 969); “inactive” in [6]; “inactive” in assay [7]; “inactive” in assay [8]. Besides, the AC50 in assay [9] is 9.61 µM (active).
For the compound `O=C(Nc1ccc(Cl)cc1)Nc1ccc(Cl)c(Cl)c1`, the AC50 in assay [1] was 1.9 µM (active); in assay [2] it was 11.8 µM (active); in assay [3], 2.26 µM (active); in assay [4], 3.23 µM (active); in assay [5], 3.92 µM (active); with CD38, CD38 (gene 952), 2.11 µM (active). In addition, the concentration at half-maximal activity (AC50) in the assay with CD40, CD40 (gene 958) is 3.04 µM (active); with CD69, CD69 (gene 969) it was 1.91 µM (active); in assay [6], 3.32 µM (active); in assay [7], 2.6 µM (active); in assay [8] it was 2.29 µM (active); in [9], 1.79 µM (active). The AC50 in [14] was 2.28 µM (active).
In the case of `CCN(CC)C(=O)c1cc(S(=O)(=O)Cc2ccccc2)c(N2CCC(c3ccccc3)CC2)cc1N(CC)CCN(C)C`, in assay [1], the outcome was inactive. Also, the AC50 is 11.8 µM (active) in assay [2]; 33.5 µM (active) in [3]; 12.4 µM (active) in assay [4]; 11.5 µM (active) in assay [5]; 9.58 µM (active) with CD38, CD38 (gene 952); 10.4 µM (active) in the assay with CD40, CD40 (gene 958). Besides, the concentration at half-maximal activity (AC50) is 9.82 µM (active) with CD69, CD69 (gene 969); 11.8 µM (active) in [6]; 11.4 µM (active) in assay [7]; 6.84 µM (active) in assay [10]; 5.2 µM (active) in assay [8]; 5.1 µM (active) in [9]. For the same compound, the AC50 in [15] was 5.11 µM (active).
Regarding `CCCCOC(=O)CC(CC(=O)OCCCC)(OC(C)=O)C(=O)OCCCC`, the outcome in [1] was “inactive”; in assay [2], “inactive”; in assay [3], “inactive”; in assay [4] it was “inactive”; in [5], “inactive”; with CD38, CD38 (gene 952), “inactive”. Further, the outcome is “inactive” with CD40, CD40 (gene 958); “inactive” with CD69, CD69 (gene 969); “inactive” in assay [6]; “inactive” in assay [7]; “inactive” in [10]; “inactive” in [8]. Also, the outcome in [9] and in [14] was inactive.
